The experiment in a line: JC-1 mitochondrial signal, unstimulated MM1S myeloma – cell-based, JC-1 fluorescence, 24 h, 100 nL compound, profiling panel (AID 1170). Further: test concentration not given here. The conditions noted are these: MM1S mitochondrial potential, higher = more signal.
In turn, `COC(=O)c1c(CC[C@@H](CO)NC(=O)N2CCC[C@H]2Cn2cc(-c3ccccn3)nn2)oc(C(C)=O)c1C(=O)OC` displayed a z-score of -0.475. Take `CCN(CC)c1ccc(N2CC=CC34O[C@@H]5/C=C\CCCOC(=O)C5[C@H]3C(=O)N(CCO)[C@@H]4C2=O)cc1` (stereo partly specified): the z-score was -0.245. With `CCOC(=O)C1=CCC(c2ccccc2)N(S(=O)(=O)CC[Si](C)(C)C)C1` (stereo unspecified) the figure was -1.66; with `NCCCCCNC(=O)[C@@H]1C[C@@H]2C(=O)NCC(=O)N2[C@@H]1c1ccc(O)cc1`, -0.408; with `CC(C)(C)OC(=O)CC[C@]1(C(=O)O)N=C(c2ccc(OCCCO)cc2)O[C@H]1c1ccccc1N=[N+]=[N-]`, -0.589. With `O=C1C2C=CC(C(O)C(c3ccccc3)c3ccccc3)N(n3cnnc3)C2C(=O)N1Cc1ccccc1` (stereo unspecified) the figure was 0.153.

Turning to `COc1ccc([Si](C)(C)[C@H]2[C@H](CCn3cc([C@H](O)c4ccccc4)nn3)O[C@@]3(C(=O)N(Cc4cccc(N5CCOC5=O)c4)c4ccccc43)[C@@H]2C)cc1`, the z-score is -0.637. Under `COCCOC(=O)N1C(=O)[C@@]2(c3cc(C#Cc4ccc(OC)cc4)ccc31)[C@H](C(N)=O)[C@H]1C(=O)O[C@H](c3ccccc3)[C@H](c3ccccc3)N1[C@@H]2c1ccccc1OCCO` stands -1.38. For `CC(CO)N1C(=O)[C@@H]2C3C(=O)OCCC/C=C\[C@H]3OC23C=CCN(c2ccc4ccccc4c2)C(=O)[C@@H]13` (stereo partly specified), the z-score was -0.832. With `O=C1NC(=O)C2C1C=CC(C(O)C(c1ccccc1)c1ccccc1)N2Nc1ccc(Cl)cc1Cl` (stereo unspecified) the figure was -0.133; with `CC(=O)n1cc(C(O)C2C=CC3C(=O)N(C)C(=O)C3N2Nc2ccccc2)c2ccccc21` (stereo unspecified), 0.118.

Values taken from PubChem BioAssay.
